SUMO Mot1 rescue – yeast Mot1-301 growth rescue at high temperature, primary screen, SUMOylation pathway inhibitor project, S. cerevisiae, ATP luminescence, 38.5C. S. cerevisiae Mot1-301 growth rescue; percent above DMSO median, 100 means doubled. growth rescue, % at 18.8 µM. actives 1% (n = 320,000). AID 2716, 2010;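 active means every valid replicate shows activation above 250% relative to neutral control wells; inactive means the rest, any valid replicate at or below 250%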;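 further: OY570 slx delta 5 strain wells were the positive control but not used for scaling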
tim23-1 inh – growth inhibitors of tim23-1 mutant yeast, primary screen, luminescence, uHTS | S. cerevisiae tim23-1 growth, BacTiter-Glo luminescence, 24 h | inhibition, % at 20 µM | actives 1.3% (n = 330,000);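 active means growth inhibition of the mutant yeast at or above 50%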;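 further: temperature-sensitive mutant grown at 25 °C; plate controls were DMSO-treated mutant yeast for no effect and medium wells lacking yeast for full effect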
PfHsp90 set2 – growth inhibition of PfHsp90-expressing yeast, primary screen, antimalarial PfHsp90 inhibitor project, S. cerevisiae, BacTiter-Glo luminescence, single point, set 2. BacTiter-Glo ATP, 48 h; yeast lacking PDR1 and PDR3 efflux regulators. inhibition, % at 9.4 µM. actives 0.32% (n = 310,000). AID 504621, 2011;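 active means every replicate shows inhibition above about 80%, whatever the replicate mean, limit read from the data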;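 further: 0% = DMSO neutral controls and 100% = 20 µM radicicol positive controls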
tim10-1 inh – growth inhibitors of tim10-1 mutant yeast, primary screen, luminescence, uHTS | S. cerevisiae tim10-1 ts strain growth, BacTiter-Glo, 24 h | AID 463190, 2010 | inhibition, % at 20 µM | actives 2.2% (n = 330,000);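 active means inhibition of at least 40%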;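 further: mutant grown at 25 °C; 0% = DMSO wells with yeast and 100% = wells holding no yeast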
TIM10 inh – growth inhibitors of isogenic TIM10 control yeast, primary screen, counter-screen for tim10-1 yeast inhibitor project, luminescence, uHTS | inhibition, % at 10 µM | actives 1.4% (n = 330,000) | S. cerevisiae TIM10 strain growth, BacTiter-Glo luminescence, 24 h | AID 463195, 2010;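 active means inhibition of 40% or more at the single tested concentration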;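 further: wild-type TIM10 isogenic control strain grown at permissive 25 °C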
tim23-1 conf – tim23-1 mutant yeast growth inhibitors, confirmation, luminescence, single concentration; shares compounds with tim23-1 inh; S. cerevisiae tim23-1 growth, BacTiter-Glo luminescence, 24 h; inhibition, % at 20 µM; actives 83% (n = 4,400); AID 463218, 2010;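 active means inhibition above about 39% in either of two replicate wells at 20 µM, limit read from the data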;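 further: temperature-sensitive tim23-1 mutant grown at 25 °C; 0% = DMSO wells with yeast and 100% = medium wells without yeast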
Starred values were filed as active, the others as inactive; · = no result shown. Sampled rows, rich in hits. Any-hit rate of the full collection: about 4.4%.

SMILES	SUMO Mot1 rescue	tim23-1 inh	PfHsp90 set2	tim10-1 inh	TIM10 inh	tim23-1 conf
CC1CC(C)CN(C(=O)c2cccc3c2-c2ccccc2C3=O)C1 (stereo unspecified)	-9	29	1	17	17	·
CC(C)(C)c1csc(NC(=O)c2ccc(Br)o2)n1	-9	53*	-30	30	23	48*
C/C(=N\Nc1nc(C)cc(-c2ccccc2)n1)c1ccc(F)cc1	-14	5	-5	5	1	·
CC1CCCC(C)N1S(=O)(=O)c1ccc(Cl)cc1 (stereo unspecified)	-3	18	19	1	-3	·
COc1nn(-c2ccccc2)c(=O)c(Cl)c1Cl	10	51*	2	21	18	38
CCc1nc(SCc2ccccn2)c2c(=O)n(C)c(=O)n(C)c2n1	5	55*	-43	22	-9	50*
CCOc1ccc(NC(=O)CN2C(=O)NC(C)(c3ccc(OC(F)F)cc3)C2=O)cc1 (stereo unspecified)	-10	8	13	4	-8	·
Cc1c(CN2CCN(CC(C)C)C(CCO)C2)[nH]c2ccc(Cl)cc12 (stereo unspecified)	11	12	24	3	-2	·
CC1CCCCN1C(=O)c1cc(-c2ccc3c(c2)OCO3)on1 (stereo unspecified)	-9	92*	0	-9	-4	28
Cc1cc(C)c(CN2CCN(C(=O)Cn3cnc4c(NCc5ccccc5)ncnc43)CC2)c(C)c1	·	92*	-14	10	9	12
COc1ccc(OCc2nnc(SCC(=O)Nc3ccccc3C#N)o2)cc1	109	11	-7	-11	7	·
Cc1ccc(OCCCN2C(=O)C(=O)c3cccc(C)c32)cc1	-13	53*	21	26	18	62*
O=C(Nc1ncc(Cc2cccc(Cl)c2)s1)C1CCCO1 (stereo unspecified)	0	50*	-10	28	28	43*
O=C(Nc1cccc(-c2ccc(N3CCCCC3)nn2)c1)c1ccc(Br)o1	-12	54*	-23	37	19	59*
Cc1ccc(C2CC(C(F)(F)F)n3ncc(C(N)=O)c3N2)cc1 (stereo unspecified)	·	10	-5	2	-4	·
CN1CCSc2ccc(C(=O)NCc3cccc(Br)c3)cc21	5	53*	12	37	28	50*
COc1ccc2nc(Nc3ccccc3)sc2c1	13	56*	5	33	26	32
CC(OC(=O)CSc1ccccc1)C(=O)NC1CCCCC1C (stereo unspecified)	·	24	·	25	12	·
O=C(N/N=C/c1ccc([N+](=O)[O-])s1)c1ccncc1	341	63*	2	34	39	67*
Cc1cnc(C(=O)OCC(=O)Nc2cccc(S(=O)(=O)N3CCOCC3)c2)cn1	-21	2	·	-1	6	·
CC[C@]12c3[nH]c4cc(CCC(=O)N(C)C)ccc4c3CCN1C(=O)[C@@H](CC(=O)NC/C=C(\C)CCC=C(C)C)C[C@@H]2C(=O)N1CCN(C(=O)c2ccco2)CC1	·	31	-3	13	-1	·
N#Cc1nc(-c2cccs2)oc1NCc1ccccc1Cl	-25	56*	-35	38	14	54*
O=C(COc1ccccc1-c1ccccc1)N/N=C/c1cccnc1	·	36	-7	-29	-15	·
CCOc1cc(/C=C2\COc3ccccc3C2=O)cc(Br)c1OCC(=O)N(C)C	64	50*	47	10	2	57*
CN(Cc1nc(-c2ccc(Cl)cc2)no1)C(=O)CCN1C(=O)[C@H]2CC=CC[C@H]2C1=O	0	15	-3	14	5	·
SMILES	SUMO Mot1 rescue	tim23-1 inh	PfHsp90 set2	tim10-1 inh	TIM10 inh	tim23-1 conf
CCCCC(=O)Nc1ccc(NC(=S)NC(=O)CC)cc1OC	-5	18	8	26	1	·
COc1cc(O)c2c(=O)cc(-c3ccccc3)oc2c1	0	16	-18	-12	-3	·
COCCN(CC(=O)Nc1ccccc1C(F)(F)F)C(=O)/C=C/c1cc(Cl)c2c(c1)OCCO2	·	·	-14	·	·	·
CCS(=O)(=O)c1ncc(Cl)c(C(=O)Nc2ccccc2OC)n1	16	18	-8	-5	-14	·
Cc1ccc(C(=O)Nc2nc(C(C)(C)C)cs2)s1	27	52*	-19	9	-4	42*
O=C(Nc1cccc(OC(=O)c2ccc(Br)o2)c1)c1ccccc1	11	64*	-12	24	36	57*
COC(=O)C1=C(C(=O)OC)[N+]2=C3N(C(=O)NC2(C)C)[C@H](CO)C[C@@]32c3ccccc3N(Cc3ccccc3)[C@@H]12	-12	9	22	18	9	·
COc1cc(NC(=O)c2cc(-c3ccccc3)on2)cc(OC)c1OC	9	32	-3	3	20	·
Cc1ccc(OCCN2C(=O)C(=O)c3cc(C)ccc32)cc1	-6	57*	-9	17	22	53*
CCc1ccc(OCC(=O)Nc2ccc(-c3nc4ccccc4o3)c(O)c2)cc1	-16	3	-26	17	-8	·
O=C(CSc1nncn1-c1cccnc1)N(c1ccccc1)c1ccccc1	-2	3	-21	-3	-5	·
CN1CCN(c2nc3ccccc3nc2C(C#N)S(=O)(=O)c2ccccc2)CC1 (stereo unspecified)	-8	6	·	10	7	·
COc1ccc(C2CC(c3ccccc3)=NN2c2ccc(N)cc2)cc1 (stereo unspecified)	9	51*	-12	28	27	41*
CC(C)c1ccc(S(=O)(=O)NCc2ccc3c(c2)OCO3)cc1	5	31	-14	22	-10	·
NNC(=O)c1cc2cc(Oc3ccccc3)ccc2[nH]1	-9	59*	13	37	26	15
CC(C)c1ccc(NC(=O)COc2nncc3ccccc23)cc1	3	21	0	14	16	·
CC1(C)c2cc(Cl)ccc2-n2c1cc(O)c(-c1ccccc1)c2=O	-45	62*	-23	23	28	58*
O=C(COC(=O)C1CCCN1C(=O)C12CC3CC(CC(C3)C1)C2)c1ccc(Br)cc1 (stereo unspecified)	-19	25	-3	36	15	·
Oc1c(C(c2ccccn2)N2CCCCC2)cc(Cl)c2cccnc12 (stereo unspecified)	334	53*	5	20	-17	64*
NC(=O)C1Cc2ccccc2CN1S(=O)(=O)c1ccc(Cl)s1 (stereo unspecified)	-5	9	11	-4	8	·
O=C(NC(=S)Nc1ccc(Br)cc1)C1CCC1	67	57*	3	27	10	34
CCc1nn(CC(=O)N(C)C2CCCCC2)c(=O)c2cc3cc(C)ccc3n12	·	11	14	22	-6	·
Cc1cc(C)n(-c2nc3ccccc3c(=O)n2OCc2ccc(Cl)cc2)n1	502	52*	·	29	15	51*

Screening data deposited in PubChem BioAssay by several laboratories.
